hDAT+cocaine: human DAT dopamine uptake with cocaine, either direction | AID 449768 | actives 1.3% (n = 110,000) | Q01959 | LLC-PK1 hDAT cells, [14C]-dopamine uptake with cocaine IC80; actives deviate in either direction | B-score at 10 µM;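 active means Z score or B-score, a plate-position-corrected score, falls beyond the plate's 99.7% confidence bounds, in either direction; inactive means both scores lie inside the 99.7% bounds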
PostGolgi yeast: growth inhibition of a yeast mutant, post-Golgi transport screen | inhibition, % at 10 µM | actives 0.9% (n = 98,000) | post-Golgi transport phenotypic cell assay;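 further: yeast cells grown in 1536-well plates; yeast grown about 18 h at 30C before absorbance read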
PLAP act: activators of human placental alkaline phosphatase. purified PLAP enzyme, luminescent substrate read-out; stronger effect = higher value. activation fold at 20 µM. actives 1.2% (n = 96,000). AID 696; in the data active means activation fold above about 2
Target sequence (P05187 whole entry, looked up): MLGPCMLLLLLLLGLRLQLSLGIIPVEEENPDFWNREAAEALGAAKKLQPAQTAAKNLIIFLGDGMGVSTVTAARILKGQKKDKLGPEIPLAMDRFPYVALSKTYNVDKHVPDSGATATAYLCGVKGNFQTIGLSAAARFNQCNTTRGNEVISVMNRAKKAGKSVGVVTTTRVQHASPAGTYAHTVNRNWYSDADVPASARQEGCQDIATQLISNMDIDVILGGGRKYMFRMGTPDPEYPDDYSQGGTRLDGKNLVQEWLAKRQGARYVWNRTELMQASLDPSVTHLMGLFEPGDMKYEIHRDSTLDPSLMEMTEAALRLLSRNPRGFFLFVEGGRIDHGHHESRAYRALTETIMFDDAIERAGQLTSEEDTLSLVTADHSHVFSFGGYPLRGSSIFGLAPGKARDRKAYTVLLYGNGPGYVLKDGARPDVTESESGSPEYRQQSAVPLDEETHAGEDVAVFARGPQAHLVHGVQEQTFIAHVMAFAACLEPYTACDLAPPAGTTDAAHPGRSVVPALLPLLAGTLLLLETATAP
D1 allo mod: D1 dopamine receptor (human) allosteric modulation | P21728 | HEK293 D1, CRE-luciferase, dopamine EC30 potentiation; actives deviate in either direction | B-score at 10 µM | actives 5.9% (n = 58,000);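 active means luminescence count or its row- and column-corrected plate score outside the 99.7% band of the plate's sample wells, on either side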
Cav32 inh: blocks human Cav3.2 T-type calcium channel; Cav3.2-expressing cells, Fluo-4 calcium fluorescence FDSS; stronger effect = lower value; B-score at 10 µM; actives 4% (n = 100,000); AID 449739;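 active means single-dose well whose peak fluorescence ratio is a statistical outlier from its plate by either plate-standardised score or position-corrected B-score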
PostGolgi ctrl: yeast control strain growth, post-Golgi counter-screen | efflux-deficient yeast background strain, growth absorbance A615, 16 h | actives 5% (n = 98,000) | inhibition, % at 10 µM
Numbers stand for hits; . = inactive; / = no result shown. This is a sample that favours compounds with a hit; in the whole collection about 12% have one here. Unless noted, no stated cut-off is given here; in the data, active means inhibition above about 30%; inactive means the rest.

SMILES	hDAT+cocaine	PostGolgi yeast	PLAP act	D1 allo mod	Cav32 inh	PostGolgi ctrl
O=C(O)Cc1cnc[nH]1	.	/	/	/	.	/
CN1CCc2c(c(N3CCCCC3)nc3n[nH]c(N)c23)C1	.	.	.	/	.	.
CN1C2CCC1CC(=NO)C2	.	/	/	/	.	/
CC/C(=C\C=C\[C@@H]1C=C[C@@H]2CCC[C@H]2[C@@H]1C(=O)c1ccc[nH]1)[C@@H]1O[C@@H]([C@@H](C)C(=O)O)CC[C@@H]1C	-4	/	/	/	-8.5	/
COC(=O)C1=C(c2ccccc2)C[C@@H]2CC[C@H]1N2C(=O)N1CCC(O)CC1	.	/	/	/	.	/
COc1ccc(C2=NCC(=O)N(CC(=O)NCc3ccco3)c3sc4c(c32)CCCC4)cc1	.	.	.	.	.	.
CCN1C[C@]2(COC)CC[C@H](O)[C@@]34C5C[C@H]6[C@H](O)C5[C@](O)(C[C@H]6OC)[C@@H]([C@H](OC)C23)[C@@H]14 (some centres undefined)	.	/	/	/	.	/
CC12CN3CC(C)(CN(C1)C3c1cccs1)C2O (centres undefined)	.	.	.	.	.	.
Cc1cccc(C)c1NC(=O)c1cccn(Cc2ccc3c(c2)OC(F)(F)O3)c1=O	.	.	.	/	/	75.2
Cc1ccc(-n2c(-c3cccs3)nc3ccccc3c2=O)cc1	/	.	.	/	/	.
CCCCn1c(O)c(C(CC)=NCCCN(C)C)c(=O)[nH]c1=O	.	.	.	.	.	.
O=C(CN1C(=O)CN=C(c2ccccc2Cl)c2cc(Cl)ccc21)NCc1ccco1	.	.	.	.	.	31.1
CCC1=CCN(CCc2c(C)[nH]c3ccccc23)CC1	.	/	/	/	.	/
Cc1ccc2c(c1)CC1(CN2C)C(=O)NC(=O)N(CCc2ccccc2)C1=O (centres undefined)	.	.	.	/	.	37
Nc1c(C(=O)NCCN2CCOCC2)c2nc3ccccc3nc2n1Cc1ccco1	.	.	.	.	.	.
CN1C(=O)C(=Cc2ccccc2Oc2ccc(Cl)c(F)c2)C(=O)N(C)C1=O	.	.	.	/	-4.75	.
CCOc1ccc(-n2c(O)c(C=Nc3ccc(N4CCOCC4)cc3)c(=O)[nH]c2=O)cc1	.	.	.	.	.	.
CCCCn1c(O)c(C(CC)=NCc2ccc(F)cc2)c(=O)[nH]c1=O	.	.	.	/	.	31.0
COc1ccccc1-n1c(O)c(C=Nc2c(C)n(C)n(-c3ccccc3)c2=O)c(=O)[nH]c1=O	.	.	.	.	.	.
Cc1cccc(C2=NCC(=O)N(CC(=O)NCc3ccco3)c3sc4c(c32)CCCC4)c1	.	.	.	.	-3.93	.
Cc1nn(-c2ccccc2)c2c1C(c1ccc3c(c1)OCO3)SCC(=O)N2 (centres undefined)	.	.	.	.	.	.
O=C(Nc1cccc(C(F)(F)F)c1)c1cccn(Cc2ccc3c(c2)OC(F)(F)O3)c1=O	.	.	.	/	/	31.9
COC[C@]12CN(C)C3C4[C@H](OC)[C@H]1C3([C@@H](OC)C[C@H]2O)[C@@H]1C[C@@]2(O)[C@H](OC(=O)c3ccccc3)[C@@H]1[C@]4(OC(C)=O)[C@@H](O)[C@@H]2OC	.	/	/	/	.	/
CCCCCCN=C(C)c1c(O)n(CCCC)c(=O)[nH]c1=O	.	.	.	.	.	38.1
COc1ccc(CCNC(=O)c2c(N)n(CCN3CCOCC3)c3nc4ccccc4nc23)cc1	.	.	.	.	.	35.3
SMILES	hDAT+cocaine	PostGolgi yeast	PLAP act	D1 allo mod	Cav32 inh	PostGolgi ctrl
CCC(C)NC(=O)c1c(N)n(CC2CCCO2)c2nc3ccccc3nc12 (centres undefined)	.	.	2	.	-8.71	56.0
CN1C(=O)C(=Cc2ccc(N3CCCCCC3)o2)C(=O)N(C)C1=S	.	.	.	/	-7.05	.
Cc1cc2c(C(C)C)c(O)c(O)c(C=O)c2c(O)c1-c1c(C)cc2c(C(C)C)c(O)c(O)c(C=O)c2c1O	.	/	/	/	.	/
Cc1ccc(-n2nc(C)c(C3C(C#N)=C(N)Oc4c3c(=O)oc3ccccc43)c2Cl)cc1 (centres undefined)	/	.	.	/	/	38.9
C=C1[C@@H](OC(C)=O)[C@]23C[C@@H]1[C@@H](OC(C)=O)CC2[C@]12C4C[C@H]3[C@H]1N(CC)C[C@]4(C)CC[C@@H]2O (some centres undefined)	.	/	/	/	.	/
CNC(=O)Oc1ccc2c(c1)C(=O)c1ccccc1CO2	.	.	.	/	.	.
CC(C)CCNC(=O)c1c(N)n(CC2CCCO2)c2nc3ccccc3nc12 (centres undefined)	.	.	2.1	/	-4.2	56.8
CCCC(C)C1C(C#N)=C(N)Oc2c1c(=O)oc1ccccc21 (centres undefined)	.	.	.	.	/	36.2
C[C@@H]1O[C@@H](O[C@H]2C[C@@H](O)[C@]3(CO)[C@H]4[C@H](O)C[C@]5(C)[C@@H](C6=CC(=O)OC6)CC[C@]5(O)[C@@H]4CC[C@]3(O)C2)[C@H](O)[C@H](O)[C@H]1O	-6.6	/	/	/	.	/
CCC(=O)c1cn(Cc2ccccc2C#N)c2ccccc12	.	.	.	.	.	30.8
Cc1sc2ncn(CC(=O)NCC(=O)N3CCC4(CC3)OCCO4)c(=O)c2c1C	.	.	.	.	.	.
CCNc1nc(NC(C)(C)C)nc(SC)n1	.	/	/	/	/	/
O=C(Cn1ncc2c3ccccc3n(Cc3ccccc3F)c2c1=O)N1CCC2(CC1)OCCO2	.	55	.	.	-8.6	.
O=c1cc(C(F)(F)F)c2cc3c4c(c2o1)CCCN4CCC3	.	.	.	/	-7.83	.
CN1C(=O)CN=C(c2ccc(Cl)cc2)c2cc(Cl)ccc21	.	/	/	.	.	/
O=C(c1ccco1)c1cn(Cc2ccccc2)c2ccccc12	.	.	.	/	.	.
CCCCn1c(N)c(C(=O)NCCN2CCOCC2)c2nc3ccccc3nc21	.	.	2.3	/	.	.
N#Cc1ccccc1Cn1cc(C(=O)C2CC2)c2ccccc21	.	.	.	.	.	.
COC(=O)C1=C(c2ccc(S(C)(=O)=O)cc2)C[C@@H]2CC[C@H]1N2C(=O)NCc1cccc2ccccc12	.	/	/	/	.	/
CS(=O)(=O)c1ccc(C2=C(c3ccccc3)C(=O)OC2)cc1	.	/	/	/	.	/
CCC(CO)Nc1ccc([N+](=O)[O-])c2cccnc12 (centres undefined)	.	.	.	/	.	.
CCOC(=O)c1c(N)n(CCN2CCCCC2)c2nc3ccccc3nc12	.	.	.	.	.	.
CC(C)C/C(=N/O)c1c[nH]c2ccccc12	4.2	.	.	/	.	.
O=C(Cn1ncc2c3ccccc3n(Cc3ccccc3)c2c1=O)N1CCC2(CC1)OCCO2	.	.	.	.	-11	.
COC(=O)C1C2c3ccccc3OC1(C)N=c1s/c(=C/c3cn(C)nc3C)c(=O)n12 (centres undefined)	.	.	.	-4.2	.	.
SMILES	hDAT+cocaine	PostGolgi yeast	PLAP act	D1 allo mod	Cav32 inh	PostGolgi ctrl
CC(C)(C)c1ccc(S(=O)(=O)N2CC3CC(C2)c2cccc(=O)n2C3)cc1 (centres undefined)	2.4	.	.	/	.	.
CCOP(=O)(OCC)C(O)c1ccc(OC)c(OC)c1 (centres undefined)	.	.	.	/	.	.
CCCCSC1=NN1c1nc(N)nc(C)c1CC	.	.	.	/	.	.
CCN(CC)c1ccc(N=Cc2c(O)n(CCC3=CCCCC3)c(=O)[nH]c2=O)cc1	.	.	.	.	-5.6	.
CCOc1ccc(-n2c(O)c(C=NCCN(CC)CC)c(=O)[nH]c2=O)cc1	.	.	.	.	.	36.3
Cc1sc2ncn(CC(=O)NCCCC(=O)N3CCC4(CC3)OCCO4)c(=O)c2c1C	.	.	.	/	.	35.5
